# Test results taken from paper PMC11006913.
# Changes are numbered by the printed parent chain.
# Assays:
# Assay in all cases: PBM; 200 nM protein, PBS
# Settings in all cases: dsDNA, one strand shown
# HOXB9 [1] = molecular target: HOXB9 (Homo sapiens, UniProt P17482 171-250, T197M)
# HOXB9 [2] = molecular target: HOXB9 (Homo sapiens, UniProt P17482 171-250)
# HOXB9 [3] = molecular target: HOXB9 (Homo sapiens, UniProt P17482 171-250, R186Q)
# SIX6 [4] = molecular target: T1, SIX6 (Homo sapiens, UniProt O95475 114-200, L167I)
# T1 sequence: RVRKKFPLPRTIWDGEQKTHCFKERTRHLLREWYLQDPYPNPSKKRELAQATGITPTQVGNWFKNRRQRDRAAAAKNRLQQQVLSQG
# SIX6 [5] = molecular target: T2, SIX6 (Homo sapiens, UniProt O95475 114-200, L143V)
# T2 sequence: T1 sequence with L30V, I54L
# SIX6 [6] = molecular target: T3, SIX6 (Homo sapiens, UniProt O95475 114-200, H141N)
# T3 sequence: T1 sequence with H28N, I54L
# SIX6 [7] = molecular target: T4, SIX6 (Homo sapiens, UniProt O95475 114-200, T165P)
# T4 sequence: T1 sequence with T52P, I54L
# SIX6 [8] = molecular target: T5, SIX6 (Homo sapiens, UniProt O95475 114-200, L167M)
# T5 sequence: T1 sequence with I54M
# SIX6 [9] = molecular target: T6, SIX6 (Homo sapiens, UniProt O95475 114-200, L143M)
# T6 sequence: T1 sequence with L30M, I54L
# SIX6 [10] = molecular target: T7, SIX6 (Homo sapiens, UniProt O95475 114-200, L143I)
# T7 sequence: T1 sequence with L30I, I54L
# SIX6 [11] = molecular target: T8, SIX6 (Homo sapiens, UniProt O95475 114-200, T165G)
# T8 sequence: T1 sequence with T52G, I54L
# SIX6 [12] = molecular target: T9, SIX6 (Homo sapiens, UniProt O95475 114-200, T139Q)
# T9 sequence: T1 sequence with T26Q, I54L
# SIX6 [13] = molecular target: T10, SIX6 (Homo sapiens, UniProt O95475 114-200, T165A)
# T10 sequence: T1 sequence with T52A, I54L
# SIX6 [14] = molecular target: T11, SIX6 (Homo sapiens, UniProt O95475 114-200, L167V)
# T11 sequence: T1 sequence with I54V
# SIX6 [15] = molecular target: T12, SIX6 (Homo sapiens, UniProt O95475 114-200)
# T12 sequence: T1 sequence with I54L
# SIX6 [16] = molecular target: T13, SIX6 (Homo sapiens, UniProt O95475 114-200, T165I)
# T13 sequence: T1 sequence with T52I, I54L
# HOXB6 = HOXB6 (Homo sapiens, UniProt P17509 132-218, K202E)
# Sequence of HOXB6 (P17509 132-218 K202E): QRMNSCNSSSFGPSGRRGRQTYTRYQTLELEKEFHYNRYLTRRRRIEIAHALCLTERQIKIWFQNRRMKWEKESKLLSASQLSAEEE
# Sequence of HOXB9 (Homo sapiens, UniProt P17482 171-250, T197M) (P17482 171-250 T197M): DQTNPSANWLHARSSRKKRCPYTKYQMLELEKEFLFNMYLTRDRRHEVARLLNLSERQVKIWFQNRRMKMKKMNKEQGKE
# Sequence of HOXB9 (Homo sapiens, UniProt P17482 171-250) (P17482 171-250): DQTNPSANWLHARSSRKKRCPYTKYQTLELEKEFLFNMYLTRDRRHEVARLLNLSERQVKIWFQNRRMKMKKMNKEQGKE
# Sequence of HOXB9 (Homo sapiens, UniProt P17482 171-250, R186Q) (P17482 171-250 R186Q): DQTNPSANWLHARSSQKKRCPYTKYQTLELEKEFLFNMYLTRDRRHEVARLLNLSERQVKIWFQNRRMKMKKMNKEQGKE
sequence,measurement,setting,value
GAAGCGGC,binding signal,HOXB9 [1],"8.49 upbm affinity estimate (log intensity, higher = more binding, comparable within an allelic series)"
same,binding signal,HOXB9 [2],"8.36 upbm affinity estimate (log intensity, higher = more binding, comparable within an allelic series)"
same,binding signal,HOXB9 [3],"8.37 upbm affinity estimate (log intensity, higher = more binding, comparable within an allelic series)"
ATGGTGTC,binding signal,SIX6 [4],"9.97 upbm affinity estimate (log intensity, higher = more binding, comparable within an allelic series)"
ACACCCAG,binding signal,HOXB9 [1],"8.69 upbm affinity estimate (log intensity, higher = more binding, comparable within an allelic series)"
same,binding signal,HOXB9 [2],"8.47 upbm affinity estimate (log intensity, higher = more binding, comparable within an allelic series)"
same,binding signal,HOXB9 [3],"8.52 upbm affinity estimate (log intensity, higher = more binding, comparable within an allelic series)"
AGACGCGG,binding signal,HOXB9 [1],"8.63 upbm affinity estimate (log intensity, higher = more binding, comparable within an allelic series)"
same,binding signal,HOXB9 [2],"8.58 upbm affinity estimate (log intensity, higher = more binding, comparable within an allelic series)"
same,binding signal,HOXB9 [3],"8.55 upbm affinity estimate (log intensity, higher = more binding, comparable within an allelic series)"
CCCGCGAG,binding signal,HOXB9 [1],"8.58 upbm affinity estimate (log intensity, higher = more binding, comparable within an allelic series)"
same,binding signal,HOXB9 [2],"8.45 upbm affinity estimate (log intensity, higher = more binding, comparable within an allelic series)"
same,binding signal,HOXB9 [3],"8.39 upbm affinity estimate (log intensity, higher = more binding, comparable within an allelic series)"
GCCACTCC,binding signal,HOXB9 [1],"8.73 upbm affinity estimate (log intensity, higher = more binding, comparable within an allelic series)"
same,binding signal,HOXB9 [2],"8.79 upbm affinity estimate (log intensity, higher = more binding, comparable within an allelic series)"
same,binding signal,HOXB9 [3],"8.8 upbm affinity estimate (log intensity, higher = more binding, comparable within an allelic series)"
GGCGCAGA,binding signal,HOXB9 [1],"8.52 upbm affinity estimate (log intensity, higher = more binding, comparable within an allelic series)"
same,binding signal,HOXB9 [2],"8.62 upbm affinity estimate (log intensity, higher = more binding, comparable within an allelic series)"
same,binding signal,HOXB9 [3],"8.63 upbm affinity estimate (log intensity, higher = more binding, comparable within an allelic series)"
CCCTCGGC,binding signal,SIX6 [4],"9.06 upbm affinity estimate (log intensity, higher = more binding, comparable within an allelic series)"
same,binding signal,SIX6 [5],"8.91 upbm affinity estimate (log intensity, higher = more binding, comparable within an allelic series)"
same,binding signal,SIX6 [6],"9.09 upbm affinity estimate (log intensity, higher = more binding, comparable within an allelic series)"
same,binding signal,SIX6 [7],"8.86 upbm affinity estimate (log intensity, higher = more binding, comparable within an allelic series)"
same,binding signal,SIX6 [8],"9.04 upbm affinity estimate (log intensity, higher = more binding, comparable within an allelic series)"
same,binding signal,SIX6 [9],"9.07 upbm affinity estimate (log intensity, higher = more binding, comparable within an allelic series)"
same,binding signal,SIX6 [10],"8.97 upbm affinity estimate (log intensity, higher = more binding, comparable within an allelic series)"
same,binding signal,SIX6 [11],"9.07 upbm affinity estimate (log intensity, higher = more binding, comparable within an allelic series)"
same,binding signal,SIX6 [12],"9.11 upbm affinity estimate (log intensity, higher = more binding, comparable within an allelic series)"
same,binding signal,SIX6 [13],"8.99 upbm affinity estimate (log intensity, higher = more binding, comparable within an allelic series)"
same,binding signal,SIX6 [14],"8.92 upbm affinity estimate (log intensity, higher = more binding, comparable within an allelic series)"
same,binding signal,SIX6 [15],"9.04 upbm affinity estimate (log intensity, higher = more binding, comparable within an allelic series)"
same,binding signal,SIX6 [16],"9.03 upbm affinity estimate (log intensity, higher = more binding, comparable within an allelic series)"
GGGGGCAA,binding signal,SIX6 [4],"8.96 upbm affinity estimate (log intensity, higher = more binding, comparable within an allelic series)"
same,binding signal,SIX6 [5],"9.04 upbm affinity estimate (log intensity, higher = more binding, comparable within an allelic series)"
same,binding signal,SIX6 [6],"8.94 upbm affinity estimate (log intensity, higher = more binding, comparable within an allelic series)"
same,binding signal,SIX6 [7],"8.98 upbm affinity estimate (log intensity, higher = more binding, comparable within an allelic series)"
same,binding signal,SIX6 [8],"9.06 upbm affinity estimate (log intensity, higher = more binding, comparable within an allelic series)"
same,binding signal,SIX6 [9],"8.97 upbm affinity estimate (log intensity, higher = more binding, comparable within an allelic series)"
same,binding signal,SIX6 [10],"8.96 upbm affinity estimate (log intensity, higher = more binding, comparable within an allelic series)"
same,binding signal,SIX6 [11],"8.89 upbm affinity estimate (log intensity, higher = more binding, comparable within an allelic series)"
same,binding signal,SIX6 [12],"8.98 upbm affinity estimate (log intensity, higher = more binding, comparable within an allelic series)"
same,binding signal,SIX6 [13],"9.04 upbm affinity estimate (log intensity, higher = more binding, comparable within an allelic series)"
same,binding signal,SIX6 [14],"8.9 upbm affinity estimate (log intensity, higher = more binding, comparable within an allelic series)"
same,binding signal,SIX6 [15],"8.96 upbm affinity estimate (log intensity, higher = more binding, comparable within an allelic series)"
same,binding signal,SIX6 [16],"9.01 upbm affinity estimate (log intensity, higher = more binding, comparable within an allelic series)"
CGCTCCGC,binding signal,SIX6 [4],"8.79 upbm affinity estimate (log intensity, higher = more binding, comparable within an allelic series)"
same,binding signal,SIX6 [5],"8.89 upbm affinity estimate (log intensity, higher = more binding, comparable within an allelic series)"
same,binding signal,SIX6 [6],"8.83 upbm affinity estimate (log intensity, higher = more binding, comparable within an allelic series)"
same,binding signal,SIX6 [7],"8.94 upbm affinity estimate (log intensity, higher = more binding, comparable within an allelic series)"
same,binding signal,SIX6 [8],"8.9 upbm affinity estimate (log intensity, higher = more binding, comparable within an allelic series)"
same,binding signal,SIX6 [9],"8.87 upbm affinity estimate (log intensity, higher = more binding, comparable within an allelic series)"
same,binding signal,SIX6 [10],"8.84 upbm affinity estimate (log intensity, higher = more binding, comparable within an allelic series)"
same,binding signal,HOXB6,"9.03 upbm affinity estimate (log intensity, higher = more binding, comparable within an allelic series)"
same,binding signal,SIX6 [11],"8.81 upbm affinity estimate (log intensity, higher = more binding, comparable within an allelic series)"
same,binding signal,SIX6 [12],"8.84 upbm affinity estimate (log intensity, higher = more binding, comparable within an allelic series)"
same,binding signal,SIX6 [13],"8.85 upbm affinity estimate (log intensity, higher = more binding, comparable within an allelic series)"
same,binding signal,SIX6 [14],"8.79 upbm affinity estimate (log intensity, higher = more binding, comparable within an allelic series)"
same,binding signal,SIX6 [15],"8.81 upbm affinity estimate (log intensity, higher = more binding, comparable within an allelic series)"
same,binding signal,SIX6 [16],"8.82 upbm affinity estimate (log intensity, higher = more binding, comparable within an allelic series)"
